# Source: PubChem BioAssay (NCATS)
# Inconclusive results are not listed. Where a call stands in place of a potency, no number is given. Active and inactive are the calls of the source. Calls come from the whole dose curve; as a rule, active = well fitted curve in the direction sought with a large enough effect; inconclusive = small, poorly fitted or top-dose-only effect, or another doubt; inactive = no such curve, though single readings can be large; an effect the other way counts as inactive or inconclusive.
# Assays:
# [1] = molecular target: Aldehyde dehydrogenase, mitochondrial (Homo sapiens) (UniProt P05091); experiment: qHTS for Inhibitors of the Aldehyde Dehydrogenase Family (ALDH2) Primary screen (AID 2061308); note: nearly all actives have a fitted effect of over 55% in size
# [2] = molecular target: Retinaldehyde dehydrogenase 3 (Homo sapiens) (UniProt P47895); experiment: qHTS for Inhibitors of the Aldehyde Dehydrogenase Family (ALDH1A3) Primary screen (AID 2061315)
Structure (SMILES),Potency [1],Potency [2]
O=C(Cc1nnc(CNC(=O)c2ccccc2)o1)Nc1cc(C(F)(F)F)ccc1Cl,inactive,inactive
COc1ccc(-c2ccc3ncnc(NCc4cccs4)c3c2)cc1,inactive,inactive
Cc1noc(C)c1-c1ccc2ncnc(NCc3cc(F)cc(F)c3)c2c1,inactive,inactive
Cc1cc(N[S+](=O)([O-])c2ccc3c(c2)CCC(=O)N3C)ccc1F,inactive,inactive
COc1cccc(NS(=O)(=O)c2ccc(NCc3cccc(OC)c3O)cc2)c1,inactive,inactive
N#CN1CCC(NC(=O)c2ccc(C(F)(F)F)cc2)CC1,inactive,inactive
CC(=O)Nc1sc2c(c1C#N)CCN(C(C)C)C2,inactive,inactive
O=C(Nc1nnc(-c2ccncc2)s1)Oc1ccc2ccccc2c1,inactive,inactive
Cc1ccc(C(=O)N2CCc3cc(-c4nc(NC(=O)Cc5ccc6c(c5)OCO6)sc4C)ccc32)cc1,inactive,inactive
O=S(=O)(Nc1nccs1)c1ccc(NCc2ccccc2)cc1,inactive,inactive
O=C(CCc1ccccc1)Nc1cccc([S+](=O)([O-])Nc2ccccc2F)c1,inactive,inactive
Cc1ccccc1C(=O)N1CCc2cc(-c3nc(NC(=O)Cc4ccccc4)sc3C)ccc21,inactive,inactive
Cc1ccc(C2=NN(CC(=O)N(C)C(C)c3ccco3)C(=O)C2)cc1 (configuration not stated),inactive,inactive
Cc1ccc(OCCn2c(CCNC(=O)C3CCCCC3)nc3ccccc32)cc1,inactive,inactive
CCOc1ccc(CCNC(=O)c2cc3sccc3n2Cc2ccncc2)cc1OCC,inactive,inactive
CCN(CC)CCn1c(-c2ccccc2)nc2c(NCc3ccccc3)nc(C)nc21,inactive,inactive
COCc1nn2c(=O)cc(N3CCNCC3)nc2s1,inactive,inactive
Cc1cc(N[S+](=O)([O-])c2cc3c(cc2Cl)NC(=O)CO3)ccc1Br,inactive,inactive
COc1ccc(-c2nnc3n2N=C(c2ccccc2OC)CS3)cc1,inactive,inactive
Fc1ccc(-c2ccc(Nc3nc(-c4ccncc4)nc4ccccc34)cc2F)c(F)c1,inactive,inactive
N#Cc1nc(Nc2cc(F)cc(F)c2)c2ncn(CCCO)c2n1,inactive,inactive
